Data as given in PubChem BioAssay (NCI).
Compounds without any hit were thinned out: in the full panel of roughly 79,000, 15% have a hit. Unmarked numbers belong to inactive results. Active and inactive are the calls of the source. No stated cut-off is given here; in the data, active means growth inhibition above about 70%; inactive means the rest.

Key:
[1] = NCI Yeast Anticancer Drug Screen. Data for the rad50 strain (AID 155);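 further: 0% = growth of vehicle-only cultures of the same strain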; settings: S. cerevisiae rad50 strain growth inhibition, stronger effect = higher value
How it was run: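 Compounds were tested on a yeast strain with an engineered DNA damage repair alteration; the reported value is growth inhibition normalised to vehicle treatment.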

[2] = NCI Yeast Anticancer Drug Screen. Data for the mec2-1 strain (AID 157); settings: S. cerevisiae mec2-1 strain, stronger effect = higher value
How it was run: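 Yeast mec2-1 mutant treated with compound. Readout: growth inhibition vs vehicle controls.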

[3] = NCI Yeast Anticancer Drug Screen. Data for the sgs1 mgt1 strain (AID 161);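 further: 0% = growth of cultures given vehicle only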; settings: S. cerevisiae sgs1 mgt1 strain, stronger effect = higher value
How it was run: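 Genetically altered yeast, compound exposure, growth inhibition relative to vehicle.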

[4] = NCI Yeast Anticancer Drug Screen. Data for the cln2 rad14 strain (AID 165);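 further: 0% = growth equal to vehicle treated cultures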; settings: S. cerevisiae cln2 rad14 strain, stronger effect = higher value
How it was run: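 cln2 rad14 yeast strain; compound exposure; growth inhibition read vs vehicle controls.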

[5] = NCI Yeast Anticancer Drug Screen. Data for the bub3 strain (AID 167); settings: S. cerevisiae bub3 mutant strain, stronger effect = higher value
How it was run: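 Growth of a checkpoint-deficient yeast mutant is measured after compound exposure. Values represent inhibition relative to vehicle.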

[6] = NCI Yeast Anticancer Drug Screen. Data for the mlh1 rad18 strain (AID 175); settings: S. cerevisiae mlh1 rad18 strain growth inhibition, stronger effect = higher value
How it was run: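 Yeast w/ defined DNA-repair lesions; compound exposure; growth vs vehicle controls → % inhibition.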

[7] = at 5.0 µM (retest, dose inferred, filed as 0.5)
[8] = at 50.0 µM (retest, dose inferred, filed as 5.0)

| SMILES | growth inhibition [1, 7] | growth inhibition [1, 8] | growth inhibition ([1]; at 50.0 µM) | growth inhibition [2, 7] | growth inhibition [2, 8] | growth inhibition ([2]; at 50.0 µM) | growth inhibition [3, 7] | growth inhibition [3, 8] | growth inhibition ([3]; at 50.0 µM) | growth inhibition [4, 7] [%] | growth inhibition [4, 8] | growth inhibition ([4]; at 50.0 µM) | growth inhibition [5, 7] | growth inhibition [5, 8] | growth inhibition ([5]; at 50.0 µM) | growth inhibition [6, 7] | growth inhibition [6, 8] | growth inhibition ([6]; at 50.0 µM) |
| --- | --- | --- | --- | --- | --- | --- | --- | --- | --- | --- | --- | --- | --- | --- | --- | --- | --- | --- |
| Cn1cc(NC(=O)c2cc(NC(=O)CCCCCCCC(=O)Nc3cc(C(=O)Nc4cc(C(=O)NCCC(=N)N)n(C)c4)n(C)c3)cn2C)cc1C(=O)NCCC(=N)N | 82% (active) | 96% (active) | 86.8% (active) | 84% (active) | 98% (active) | 89.8% (active) | 73% (active) | 98% (active) | 90.2% (active) | 28 | 91% (active) | 82% (active) | 88% (active) | 98% (active) | 88.2% (active) | 85% (active) | 98% (active) | 88.8% (active) |
| CN(C)c1ccc(C(O)(Cc2cccc(C#N)c2)c2ccc(N(C)C)cc2)cc1 | 2% | -13% | 63.5% | 0% | -6% | 55.9% | -4% | -10% | 52.8% | -2 | -16% | 66% | 2% | -5% | 69% | -2% | -70% | 56.8% |
| Cc1ccc(O)c(C(c2cccc(C(c3cc(C)ccc3O)c3cc(C)ccc3O)c2)c2cc(C)ccc2O)c1 | 66% | 94% (active) | 95.5% (active) | 54% | 97% (active) | 95.4% (active) | 31% | 97% (active) | 95% (active) | 66 | 96% (active) | 91.6% (active) | 72% (active) | 96% (active) | 95.7% (active) | 78% (active) | 96% (active) | 95.8% (active) |
| C/C(=C/c1ccccc1)C(=O)C1C(c2ccccc2)CC(O)C(C)C1c1ccccc1 (configuration not stated) | 11% | 86% (active) | 82.2% (active) | 1% | 81% (active) | 91.2% (active) | 10% | 86% (active) | 82.3% (active) | -4 | 89% (active) | 88.4% (active) | -5% | 82% (active) | 77.8% (active) | 16% | 90% (active) | 86.5% (active) |
| CC1=NC2=NC(CCCC(=O)OCc3ccc(Cl)c(Cl)c3)=NC3=CC=CC(=N1)N32 | 9% | 54% | 61.1% | 17% | 52% | 31.1% | 5% | 60% | 67.7% | 6 | 46% | 41% | 1% | 38% | 7.65% | 5% | 58% | 63.1% |
| Cn1c2c(c3ccccc31)CCN1C[C@@H]3CCCC[C@H]3C[C@@H]21 | 0% | 55% | 65% | 0% | 2% | 8.8% | -2% | -1% | 74.4% (active) | 6 | -6% | -58.1% | 2% | 0% | 62.5% | 0% | 25% | 30.1% |
| Cc1cccc2cc3c(cc12)c(C)cc1ccccc13 | -4% | 6% | 64.4% | -6% | -9% | 75.1% (active) | -4% | 30% | 53% | -1 | 1% | 51% | -22% | -12% | 61% | -17% | 2% | 63.6% |
| CCOC(=O)c1[nH]n(-c2ccccc2)c(=O)c1/C=N/C(=S)Nc1ccccc1OC | -7% | -3% | 0.4% | -14% | -11% | -31.6% | -5% | -3% | -18.1% | -23 | -12% | 44.6% | 0% | -9% | 10.1% | -2% | 1% | -16.2% |
| Cc1cc2c(cc1Cl)Sc1nnc(C)n1S2(=O)=O | 18% | 81% (active) | 74.8% (active) | 14% | 59% | 71% (active) | 3% | 34% | 62.2% | 17 | 34% | 48.8% | -12% | 85% (active) | 84.3% (active) | 9% | 75% (active) | 75.6% (active) |
